Shown are actives, neighbours in structure and some others; about 3.1% of the full set was active somewhere.
HIF activator: HIF pathway transcriptional activation; AID 1910; 300,000 compounds, 0.32% hits; activation, % at 7.5 µM (by protocol); U2OS HRE-luciferase reporter, luminescence; normalized: DMSO 0%, desferrioxamine 100%;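 active means mean activation of at least 10% of the iron chelator positive control signal, with at least half of replicates also reaching 10%; inconclusive means mean and replicate majority disagree about reaching 10%; inactive means mean and most replicates under 10%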
HSF1 activator: increases HSF-1 driven luciferase reporter signal; activation, % at 9 µM; NIH3T3-HGL HSF-1 luciferase reporter, MG132, 8 h; 100% = twice DMSO control signal; 300,000 compounds, 1.7% hits;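 active means mean replicate activation of at least 50% with a set share of replicates each reaching 50%; inconclusive means only one of those two conditions met; inactive means mean below 50% and too few replicates reaching it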;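 further: 0% = median of the neutral control wells and 100% = twice that signal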
HSP90 inh: blocks HSP90-mediated luciferase refolding in reticulocyte lysate. Rabbit reticulocyte lysate, luciferase refolding luminescence, 3 h. inhibition, % at 5.6 µM. 290,000 compounds, 0.91% hits;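 active means inhibition above the screen-wide mean plus 3 SD, computed separately per campaign, cut at about 16% in these data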;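 further: 0% = DMSO wells and 100% = 60 µM geldanamycin wells; inhibitors lower the luminescence because luciferase stays unfolded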
ARNT TACC3 PPI: ARNT/TACC3 interaction disruption. inhibition, % at 9.99 µM. Q9Y6A5. 390,000 compounds, 0.66% hits. AlphaScreen His-ARNT PAS-B/GST-TACC3 binding, luminescence; TACC3 fragment carries E629A point mutation;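 active means mean inhibition of replicates at least 50% and at least half of replicates each reaching 50%; inconclusive means half or more replicates reach 50% but mean below 50%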;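 further: 0% = complete ARNT plus TACC3 wells and 100% = ARNT alone without TACC3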
HSF1 inhib: HSF1 inhibition; NIH3T3-HGL HSE-luciferase, MG132-induced, luminescence 8 h; stronger effect = lower value; activity change, negative = inhibition, % at 7.5 µM (by protocol); 300,000 compounds, 0.77% hits; AID 2098;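 active means more than half of replicate wells show activity change below -50%, luminescence cut by over half; inconclusive means some wells, but at most half, below -50%; inactive means no replicate well below -50%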;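 further: luciferase reports HSF-1 transcriptional activity via heat shock element; 0% = median of DMSO wells and -100% = zero luminescence signal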
* hit, by the source's call; ? = inconclusive; . = no result shown.

SMILES	HIF activator	HSF1 activator	HSP90 inh	ARNT TACC3 PPI	HSF1 inhib
O=C(Nc1cccc(Cl)c1Cl)c1snnc1-c1ccccc1	0	-89	2	-4	-86*
Cn1c(=O)c(=O)n(C)c2cc(S(=O)(=O)N3CCCC3C(=O)Nc3ccc(F)cc3)ccc21 (configuration not stated)	0	-6	-6	.	-3
OC(COc1ccc2ccccc2c1Br)Cn1cnc(-c2ccccc2)c1 (configuration not stated)	0	-85	1	-10	-82*
CC(=O)Nc1ccc(S(=O)(=O)NNC(=O)C(=O)NNc2ccccn2)cc1	2	-18	5	75*	-11
O=S(=O)(c1ccccc1)N1CCCCN2[C@H](CO)[C@H](c3ccc(-c4ccccc4F)cc3)[C@@H]2C1	.	.	.	7	.
COc1cccc(CNC(=O)CCCn2c(=S)[nH]c3cc4c(cc3c2=O)OCO4)c1	29*	-12	4	1	1
O=C(Nc1ccc(Nc2ccccc2)cc1)Nc1ccccc1Cl	4	56*	-4	1	34
CCOC(=O)N1CCN(Cc2ccc3c(c2)OCO3)CC1	-2	-4	0	-2	0
COc1cccc(/C=N/NC(=O)CNC(=O)C(c2ccccc2)c2ccccc2)c1O	14*	-14	2	8	-3
C/C(CC(=O)Nc1ccc2c(c1)OCO2)=N\NC(=O)c1ccccc1N	3	59*	-1	5	41
Cc1ccc(NC(=O)c2ccc(Cn3cc(Br)cn3)o2)cc1	1	226*	6	1	160
CCOc1cc(/C=C2/SC(=S)N(CC3CCCO3)C2=O)ccc1O (configuration not stated)	1	73*	2	6	28
O=C(Nc1ccc(Cl)cc1)N[C@H]1CC[C@H](CCn2cc(C3(O)CCCC3)nn2)O[C@@H]1CO	.	.	.	9	.
COC(=O)c1ccc(CN2CCN(CCc3ccccc3)C(CCO)C2)cc1 (configuration not stated)	0	-78	-3	1	-72*
COc1ccc(C(=O)NCCOc2ccccc2Cl)c(OC)c1OC	5	54*	0	-3	56
COc1ccccc1NC(=O)N[C@H]1C=C[C@H](CC(=O)NCc2ccc(Cl)c(Cl)c2)O[C@@H]1CO	.	.	.	8	.
O=C(/C=C/c1ccco1)Oc1cc(Br)cc(/C=N/NC(=O)c2ccccc2O)c1	97*	36	-1	38	14
COc1cccc(NC(=O)CSc2nc(C)cs2)c1	0	-9	1	-11	8
OC12CCCCC1C(c1ccc3c(c1)OCO3)N(Cc1ccccc1F)CC2 (configuration not stated)	-1	57*	2	2	28
OC12CCCCC1C(c1ccc3c(c1)OCO3)N(Cc1ccc(F)cc1)CC2 (configuration not stated)	0	54*	1	0	23
Cc1cc(C)nc(-n2nc(C)c(Sc3ccc(F)cc3)c2N)n1	5	62*	-4	-11	31
O=C(Nc1ccc2c(c1)[C@H]1C[C@H](CC(=O)N3CCOCC3)O[C@H](CO)[C@H]1O2)c1cccnc1	.	.	.	-5	.
CCOc1ccc2[nH]c(=O)c(CN(CC3COCCO3)C(=O)c3ccco3)cc2c1 (configuration not stated)	0	7	.	.	-2
COc1ccc(Cc2nnc(N/N=C/c3ccc(O)cc3)[nH]c2=O)cc1OC	2	-6	-2	92*	-6
COCC(=O)N(C)C[C@@H]1Oc2cc(C#CC(C)(C)O)ccc2S(=O)(=O)N([C@@H](C)CO)C[C@@H]1C	.	.	.	-6	.
SMILES	HIF activator	HSF1 activator	HSP90 inh	ARNT TACC3 PPI	HSF1 inhib
Cc1[nH]c2ccccc2c1C(=O)CSC(=S)N1CCCCC1	3	54*	-4	0	36
C[C@H](O)C#Cc1cnc2c(c1)C(=O)N([C@@H](C)CO)C[C@@H](C)[C@H](CN(C)C(=O)c1ccc(F)cc1)O2	.	.	.	-3	.
O=C(NC1CCCC1)c1cc(-c2cccs2)on1	32*	30	1	-6	9
CN(C)C(=O)c1cn(-c2ccc(Cl)cc2)c(=O)c2ccccc12	0	-1	0	-20	2
N#Cc1ccc(CSc2nc(N)cc(N)n2)cc1	-8	74*	-2	-4	35
NS(=O)(=O)c1ccc(Nc2nc(-c3ccc(F)cc3)cs2)cc1	0	14	-4	-3	16
CCOc1ccc2nc(COC(=O)c3cccs3)c(C(=O)c3ccccc3)[n+]([O-])c2c1	3	-20	0	-6	-16
Cc1noc(C)c1CSc1ncnc2sc3c(c12)CCC(C)C3 (configuration not stated)	0	20	-1	.	3
CNC(=O)C[C@H]1CC[C@@H]2[C@H](COc3ccc(NC(=O)Nc4cccc(C)c4)cc3C(=O)N2C)O1	.	.	.	-6	.
CCC(=O)N[C@@H]1CC[C@@H](CC(=O)NCc2cc(F)cc(F)c2)O[C@@H]1CO	.	.	.	7	.
COc1cc(CCC(=O)OCn2nnc3ccccc3c2=O)cc(OC)c1OC	1	-84	3	9	-81*
CCCn1cc(SCC(=O)NCc2ccco2)c2ccccc21	0	16	-2	-4	3
Cc1ccccc1S(=O)(=O)NNC(=O)C(=O)NNc1ccccn1	0	-3	1	70*	0
Cc1ccc(S(=O)(=O)Nc2ccc3c(c2)C(=O)N([C@H](C)CO)C[C@@H](C)[C@H](CN(C)C(=O)C2CCCCC2)OCCCC[C@@H](C)O3)cc1	.	.	.	-6	.
CCC(=O)Nc1cccc(-c2ccc(N3CCN(C)CC3)nn2)c1	3	17	11	-2	22
Cc1ccc(C2CC(c3cccs3)=NN2C(=O)c2ccco2)o1 (configuration not stated)	0	7	0	-5	2
C[C@H](CO)N1C[C@H](C)[C@H](CN(C)C(=O)Cc2cccnc2)Oc2ncc(C#CCc3ccccc3)cc2C1=O	.	.	.	16	.
Cc1ccccc1NC(=O)Nc1ccc2c(c1)C(=O)N(C)[C@@H]1CC[C@H](CC(=O)O)O[C@H]1CO2	.	.	.	-5	.
C[C@H](CO)N1C[C@H](C)[C@H](CN(C)Cc2ccc(Cl)c(Cl)c2)OCCCC[C@H](C)Oc2ccc(NC(=O)Nc3ccccc3)cc2C1=O	.	.	.	16	.
O=C(CCCn1c(=S)[nH]c2ccc(Br)cc2c1=O)NCC1CCCO1 (configuration not stated)	0	72*	4	-1	25
Cc1csc(NC(=O)c2ccc3ccccc3n2)n1	0	55*	7	1	26
CC(C)CC(=O)Nc1ccc(N2CCOCC2)cc1	0	98*	6	3	46
CCCC(=O)Nc1ccc(Cl)c(NC(=O)c2cccnc2)c1	0	-89	2	3	-87*
CO[C@@H]1CN(C)C(=O)c2cc(NC(=O)Cc3ccccc3)ccc2OC[C@H](C)N(C(C)=O)C[C@@H]1C	.	.	.	-16	.
CCC(C(=O)OCC(=O)Nc1ccc(OC)cc1OC)c1ccccc1 (configuration not stated)	0	15	4	13	3
O=C(O)c1ccc(N2C(=O)CC(N3CCN(c4cccc(C(F)(F)F)c4)CC3)C2=O)cc1 (configuration not stated)	0	-65	-2	-18	-56*

Source: PubChem BioAssay
